Source: PubChem BioAssay (EPA / NIEHS)
Results filed as inconclusive are left out. Active and inactive are the calls of the source. Rule for the calls, unless noted: active = hit-call score of the fitted dose curve at least 0.9, where 1 is the maximum; inactive = score below 0.9.

Tests used:
[1] = TAMU_PeakParms_SingleDonor1434_QT: Texas A&M University (TAMU) 1.5-hr Human Induced Pluripotent Stem Cell (iPSC)-derived Cardiomyocytes Calcium (Ca+2) Flux Assay for Cardiotoxicity: QT (decay-rise ratio) (AID 2284235; active = hit-call score of the fitted dose curve at least 0.9, where 1 is the maximum)
Method in brief: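 iPSC-derived cardiomyocytes (single donor 1434) dosed at 0.2, 1, 10, 100 uM final in 0.5% DMSO, 90 min at 37C. Ca2+ flux fluorescence decay/rise ratio; EC05 (5% increase versus DMSO) as POD, excluding beat-arrest and severe-notch data.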

[2] = CCTE_Mundy_HCI_Cortical_NOG_NeuronCount: CCTE's Neurite Outgrowth Assay in rat cortical cells for Neuron Count, Mundy Lab (AID 2284236; active = hit-call score of the fitted dose curve at least 0.9, where 1 is the maximum;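 note: neurons counted by imaging betaIII-tubulin and Hoechst stained cortical cells; cells exposed to compound for about 48 hours before fixation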)
Method in brief: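 Read-out: neuron number by high-content imaging of betaIII-tubulin (Alexa Fluor-488) and Hoechst-labelled rat primary cortical cells.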

[3] = CCTE_Mundy_HCI_Cortical_NOG_BPCount: CCTE's Neurite Outgrowth Assay in rat cortical cells for Branch Point Count, Mundy Lab (AID 2284237);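 for AC50: branch points counted about two days after chemical exposure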
Method in brief: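 Measured 50.33 h after dosing, this morphology endpoint uses rat primary cortical cultures labelled for betaIII-tubulin. Branch points are quantified by high-content imaging, with DMSO as negative control and baseline.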

[4] = CCTE_Mundy_HCI_hNP1_Casp3_7: CCTE's Caspase-Glo 3/7 Assay in human neuroprogenitor cells for Apoptosis, Mundy Lab (AID 2284240)
Method in brief: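 Apoptosis is scored by activated caspase-3/7 luminescence in WA09-derived neural progenitor cells, measured 26.5 h after chemical dosing. Values represent gain of signal relative to DMSO vehicle.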

[5] = CCTE_Mundy_HCI_hNP1_CellTiter: CCTE's Cell Titer-Glo 2 Assay in human neuroprogenitor cells for Viability, Mundy Lab (AID 2284241; active = hit-call score of the fitted dose curve at least 0.9, where 1 is the maximum)
Method in brief: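 Human neural progenitor cells (hNP1, WA09-derived) were plated on poly-L-ornithine/laminin and grown 40 to 44 hours at 37 °C, 5% CO2 before chemical addition. Twenty-four hours later, ATP was measured by CellTiter-Glo luminescence; loss of signal versus DMSO indicates reduced viability.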

[6] = TAMU_HCS_1.5hr_SingleDonor1434_Cytotoxicity: Cytotoxicity Assessment using High-content Screening (HCS) Fluorescent Imaging for the Texas A&M University (TAMU) 1.5-hr Human Induced Pluripotent Stem Cell (iPSC)-derived Cardiotoxicity Assay (AID 2284234; active = hit-call score of the fitted dose curve at least 0.9, where 1 is the maximum)
Method in brief: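 Human iPSC-derived cardiomyocytes dosed at 0.2, 1, 10, 100 uM final (0.5% DMSO) for 90 min at 37 C. Hoechst 33342-stained nuclei counted by 10x high-content imaging; POD is EC10, a 10% drop in total cell count versus DMSO.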

[7] = read-out: Interleukin 17A (IL17A), IL17A (gene 3605); experiment: BSK_BT_xIL17A: BioMAP Diversity Plus: BT Assay for Interleukin 17A (IL17A) Biomarker Activity (AID 2284229); settings: primary human B cells with PBMC
Method in brief: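 Human primary B cells plus PBMC, treated 24 h with chemicals; supernatant IL-17A quantified on Luminex xMAP beads. Gain of signal over DMSO control scored as activity.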

[8] = read-out: Tumor necrosis factor (Homo sapiens) (UniProt P01375); experiment: BSK_BT_xTNFa: BioMAP Diversity Plus: BT Assay for Tumor necrosis factor alpha (TNF-alpha) Biomarker Activity (AID 2284230); settings: primary human B cells with PBMC
Method in brief: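 Read-out: Luminex xMAP quantitation of secreted TNF-alpha from a B cell/PBMC co-culture 24 h after compound addition. Signal analysed relative to DMSO vehicle, positive fitting direction.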

[9] = read-out: Vascular cell adhesion molecule 1 (VCAM1), VCAM1 (gene 7412); experiment: BSK_MyoF_VCAM1: BioMAP Diversity Plus: MyoF Assay for Vascular cell adhesion molecule 1 (VCAM1) Biomarker Activity (AID 2284231); settings: primary human lung fibroblasts
Method in brief: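 VCAM-1 levels, lung fibroblasts, ELISA, 24 h exposure, increase scored relative to DMSO.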

[10] = read-out: Collagen I, COL1A1 (gene 1277); experiment: BSK_MyoF_CollagenI: BioMAP Diversity Plus: MyoF Assay for Collagen I Biomarker Activity (AID 2284238); settings: primary human lung fibroblasts
Method in brief: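 Measured by ELISA: Collagen I from human lung fibroblasts 24 h after compound addition, analysed for signal gain with DMSO as baseline; overt toxicity read from SRB staining of parallel cultures at the same time.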

[11] = read-out: Collagen III, COL3A1 (gene 1281); experiment: BSK_MyoF_CollagenIII: BioMAP Diversity Plus: MyoF Assay for Collagen III Biomarker Activity (AID 2284239); settings: primary human lung fibroblasts
Method in brief: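 Multiplexed cell assay in lung fibroblasts, harvested at 24 h post-dose. Collagen III detected by ELISA, with positive-direction fitting relative to DMSO vehicle.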

[12] = read-out: Interleukin 17F (IL17F), IL17F (gene 112744); experiment: BSK_BT_xIL17F: BioMAP Diversity Plus: BT Assay for Interleukin 17F (IL17F) Biomarker Activity (AID 2284243); settings: primary human B cells with PBMC
Method in brief: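 Luminex readout of IL-17F secretion, 24 h; cells: human B cells with PBMC; positive-direction analysis, DMSO control.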

[13] = read-out: Actin alpha 1 (ACTA1), ACTA1 (gene 58); experiment: BSK_MyoF_ACTA1: BioMAP Diversity Plus: MyoF Assay for Actin alpha 1 (ACTA1) Biomarker Activity (AID 2284244); settings: primary human lung fibroblasts
Method in brief: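 Human lung fibroblasts (MyoF system) dosed with test chemical for 24 h; α-SMA measured by ELISA. Gain of signal fitted relative to DMSO negative control as baseline.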

[14] = read-out: Interleukin 2 (IL2), IL2 (gene 3558); experiment: BSK_BT_xIL2: BioMAP Diversity Plus: BT Assay for Interleukin 2 (IL2) Biomarker Activity (AID 2284245); settings: primary human B cells with PBMC
Method in brief: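 Human B cells co-cultured with PBMC, exposed to test chemical for 24 h. Secreted IL-2 quantified by Luminex xMAP bead immunoassay; activity fitted in the positive direction relative to DMSO vehicle baseline.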

[15] = read-out: Basic fibroblast growth factor (bFGF), FGF2 (gene 2247); experiment: BSK_MyoF_bFGF: BioMAP Diversity Plus: MyoF Assay for Basic fibroblast growth factor (bFGF) Biomarker Activity (AID 2284246); settings: primary human lung fibroblasts
Method in brief: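 Human lung fibroblasts were dosed with chemicals and bFGF was quantified by ELISA 24 h later. Activity was fitted in the gain-of-signal direction relative to DMSO as negative control and baseline. Parallel SRB total-protein staining tracked overt cytotoxicity.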

[16] = read-out: Collagen IV, COL4A1 (gene 1282); experiment: BSK_MyoF_CollagenIV: BioMAP Diversity Plus: MyoF Assay for Collagen IV Biomarker Activity (AID 2284247); settings: primary human lung fibroblasts
Method in brief: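 Primary human lung fibroblasts were exposed to test chemicals and sampled 24 h after dosing. Collagen IV levels were measured by ELISA and fitted in the positive direction against DMSO as negative control and baseline.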

[17] = read-out: Plasminogen activator inhibitor-1 (PAI1), SERPINE1 (gene 5054); experiment: BSK_MyoF_PAI1: BioMAP Diversity Plus: MyoF Assay for Plasminogen activator inhibitor-1 (PAI1) Biomarker Activity (AID 2284256); settings: primary human lung fibroblasts;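 for outcome: PAI-1 protein level measured by ELISA in fibroblast cultures; PAI-1 read 24 h after compound addition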
Method in brief: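 In this multiplexed primary-cell system, fibroblasts from human lung received compound for 24 h before ELISA detection of PAI-1; overt toxicity was checked by SRB (0.1%, TCA-fixed, 560 nm) in parallel wells.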

[18] = CCTE_Mundy_HCI_Cortical_Synap_Neur_Matur_NeuronCount: CCTE's Synaptogenesis and Neurite Maturation Assay in rat cortical cells for Neuron Count, Mundy Lab (AID 2284242; active = hit-call score of the fitted dose curve at least 0.9, where 1 is the maximum;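 for AC50: neuron number from Hoechst nuclei and MAP2 staining by high-content imaging; hits reduce neuron count versus DMSO baseline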)
Method in brief: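 Rat primary cortical cells received AraC at DIV 5 to arrest glia, then were dosed with chemicals at DIV 7 through DIV 12. Fixed cells were stained for nuclei, MAP2 and synaptophysin, and neurons were counted by high-content imaging relative to DMSO.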

[19] = UKN2_HCS_IMR90_cell_viability: Viability Assessment in the University of Konstanz (UKN) Leist Lab Neural Crest Cell Migration Assay in human induced IMR90 Pluripotent Stem Cells (UKN2) (AID 2284233);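 note: viability of neural crest cells differentiated from IMR90 iPSC measured by calcein-AM fluorescence imaging; cells exposed to compound for 24 h after a 24 h migration phase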
Method in brief: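 Human IMR90-derived neural crest cells were allowed to migrate for 24 h into a cell-free zone, then exposed to test chemicals for 24 h. Calcein-AM and Hoechst staining with high-content imaging gave viability, analysed against DMSO baseline.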

[20] = UKN4_HCS_LUHMES_cell_viability: Viability Assessment in the University of Konstanz (UKN) Leist Lab Neurite Outgrowth Assay in human LUHMES cells (UKN4) (AID 2284232)
Method in brief: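 LUHMES cells differentiated 2 days, replated without cAMP/GDNF, then exposed to compounds for 24 h from attachment. Viability read by high-content fluorescence imaging after 30 min live-staining with H-33342 and calcein-AM; bidirectional fit relative to DMSO baseline.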

Chain of Tumor necrosis factor (Homo sapiens) (P01375 whole entry, looked up): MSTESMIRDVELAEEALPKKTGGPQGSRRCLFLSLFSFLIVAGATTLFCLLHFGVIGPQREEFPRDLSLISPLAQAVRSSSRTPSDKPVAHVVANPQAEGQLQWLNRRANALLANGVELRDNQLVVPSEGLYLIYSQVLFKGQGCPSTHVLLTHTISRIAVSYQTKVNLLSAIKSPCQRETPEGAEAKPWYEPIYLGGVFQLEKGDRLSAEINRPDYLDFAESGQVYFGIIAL

O=C(O)c1ccccc1
outcome [1]: inactive | outcome [2]: inactive | outcome [3]: inactive | outcome [4]: inactive | outcome [5]: inactive

CC(=O)[C@H]1CC[C@H]2[C@@H]3CCC4=CC(=O)CC[C@]4(C)[C@H]3CC[C@]12C
outcome [6]: inactive | outcome [1]: inactive

N#CSCSc1nc2ccccc2s1
AC50 [7]: 4.06 µM (active) | AC50 [8]: 7.28 µM (active) | AC50 [9]: 4.37 µM (active) | AC50 [10]: 5.73 µM (active) | AC50 [11]: 5.71 µM (active) | AC50 [12]: 4.93 µM (active) | AC50 [13]: 4.21 µM (active) | AC50 [14]: 5.16 µM (active) | AC50 [15]: 10.6 µM (active) | AC50 [16]: 6.4 µM (active) | AC50 [17]: 7.79 µM (active)

CC(C)(c1ccc(O)cc1)c1ccc(O)cc1
outcome [6]: inactive | outcome [1]: inactive | outcome [2]: inactive | outcome [18]: inactive

CC1(C)C(C=C(Cl)Cl)C1C(=O)OCc1cccc(Oc2ccccc2)c1 (configuration not stated)
outcome [1]: inactive | AC50 [2]: 78.4 µM (active) | AC50 [3]: 84.5 µM (active) | outcome [4]: inactive | outcome [5]: inactive | AC50 [18]: 5.69 µM (active)

C#CCOC(=O)[C@@H](C)Oc1ccc(Oc2ncc(Cl)cc2F)cc1
outcome [19]: inactive | outcome [2]: inactive | outcome [3]: inactive | outcome [4]: inactive | outcome [5]: inactive | outcome [18]: inactive

CCCN(CCC)C(=O)SCC
outcome [19]: inactive | outcome [4]: inactive | outcome [5]: inactive

Cc1nn(C)c(Oc2ccccc2)c1C=NOCc1ccc(C(=O)OC(C)(C)C)cc1
AC50 [19]: 14 µM (active) | AC50 [2]: 0.327 µM (active) | AC50 [3]: 0.014 µM (active) | AC50 [4]: 8.5 µM (active) | AC50 [18]: 0.00225 µM (active)

CSC(=O)c1cccc2nnsc12
outcome [3]: inactive | outcome [4]: inactive | outcome [5]: inactive

CCC(C)OC(=O)N1CCCCC1CCO (configuration not stated)
outcome [7]: inactive | outcome [8]: inactive | outcome [9]: inactive | outcome [10]: inactive | outcome [11]: inactive | outcome [12]: inactive | outcome [13]: inactive | outcome [14]: inactive | outcome [15]: inactive | outcome [16]: inactive | outcome [17]: inactive

c1ccc2[nH]c(-c3cscn3)nc2c1
outcome [6]: inactive | outcome [1]: inactive

S=C([S-])NCCNC(=S)[S-].[Mn+2]
AC50 [20]: 3.31 µM (active) | AC50 [19]: 16.1 µM (active) | outcome [4]: inactive | outcome [18]: inactive

CCN(CC)C(=O)c1cccc(C)c1
outcome [19]: inactive | outcome [2]: inactive | outcome [3]: inactive | outcome [4]: inactive | outcome [5]: inactive | outcome [18]: inactive

S=C(S)NCCNC(=S)S.[Mn+2].[S-]C([S-])=NCCN=C([S-])[S-].[Zn+2]
outcome [3]: inactive | outcome [4]: inactive

COCCO
outcome [7]: inactive | outcome [8]: inactive | outcome [9]: inactive | outcome [6]: inactive | outcome [10]: inactive | outcome [11]: inactive | outcome [12]: inactive | outcome [13]: inactive | outcome [14]: inactive | outcome [15]: inactive | outcome [16]: inactive | outcome [17]: inactive
